# PubChem BioAssay (NCATS)
# Inconclusive results are not listed. Calls of active or inactive are those of the source. Calls follow the shape of the dose curve; as a rule, active = well fitted inhibition curve with a large enough effect; inconclusive = small, poorly fitted or top-dose-only effect; inactive = flat fitted curve, though single readings scatter.
# Biological target: Lysine-specific demethylase 5B (Homo sapiens) (UniProt Q9UGL1)
# Experiment: Optimization screen for KDM5B Histone Demethylases FDH coupled qHTS against the LOPAC library (AID 1347166)
# Details: KDM5B demethylation, FDH-coupled NADH fluorescence (FDH is formaldehyde dehydrogenase); series mostly up to 57.5 µM
# Method in brief: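 KDM5BDeltaAP (200nM final) preincubated 10 min with compound, then 12.5uM H3K4Me3, 25uM a-ketoglutarate, ascorbate, Fe(II), NAD+ and FDH added; 50mM HEPES pH 7.5, 0.01% Tween-20. NADH fluorescence (340/450 nm) change over 30 min, room temperature.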
# Chain of Lysine-specific demethylase 5B (Homo sapiens) (Q9UGL1 whole entry, looked up): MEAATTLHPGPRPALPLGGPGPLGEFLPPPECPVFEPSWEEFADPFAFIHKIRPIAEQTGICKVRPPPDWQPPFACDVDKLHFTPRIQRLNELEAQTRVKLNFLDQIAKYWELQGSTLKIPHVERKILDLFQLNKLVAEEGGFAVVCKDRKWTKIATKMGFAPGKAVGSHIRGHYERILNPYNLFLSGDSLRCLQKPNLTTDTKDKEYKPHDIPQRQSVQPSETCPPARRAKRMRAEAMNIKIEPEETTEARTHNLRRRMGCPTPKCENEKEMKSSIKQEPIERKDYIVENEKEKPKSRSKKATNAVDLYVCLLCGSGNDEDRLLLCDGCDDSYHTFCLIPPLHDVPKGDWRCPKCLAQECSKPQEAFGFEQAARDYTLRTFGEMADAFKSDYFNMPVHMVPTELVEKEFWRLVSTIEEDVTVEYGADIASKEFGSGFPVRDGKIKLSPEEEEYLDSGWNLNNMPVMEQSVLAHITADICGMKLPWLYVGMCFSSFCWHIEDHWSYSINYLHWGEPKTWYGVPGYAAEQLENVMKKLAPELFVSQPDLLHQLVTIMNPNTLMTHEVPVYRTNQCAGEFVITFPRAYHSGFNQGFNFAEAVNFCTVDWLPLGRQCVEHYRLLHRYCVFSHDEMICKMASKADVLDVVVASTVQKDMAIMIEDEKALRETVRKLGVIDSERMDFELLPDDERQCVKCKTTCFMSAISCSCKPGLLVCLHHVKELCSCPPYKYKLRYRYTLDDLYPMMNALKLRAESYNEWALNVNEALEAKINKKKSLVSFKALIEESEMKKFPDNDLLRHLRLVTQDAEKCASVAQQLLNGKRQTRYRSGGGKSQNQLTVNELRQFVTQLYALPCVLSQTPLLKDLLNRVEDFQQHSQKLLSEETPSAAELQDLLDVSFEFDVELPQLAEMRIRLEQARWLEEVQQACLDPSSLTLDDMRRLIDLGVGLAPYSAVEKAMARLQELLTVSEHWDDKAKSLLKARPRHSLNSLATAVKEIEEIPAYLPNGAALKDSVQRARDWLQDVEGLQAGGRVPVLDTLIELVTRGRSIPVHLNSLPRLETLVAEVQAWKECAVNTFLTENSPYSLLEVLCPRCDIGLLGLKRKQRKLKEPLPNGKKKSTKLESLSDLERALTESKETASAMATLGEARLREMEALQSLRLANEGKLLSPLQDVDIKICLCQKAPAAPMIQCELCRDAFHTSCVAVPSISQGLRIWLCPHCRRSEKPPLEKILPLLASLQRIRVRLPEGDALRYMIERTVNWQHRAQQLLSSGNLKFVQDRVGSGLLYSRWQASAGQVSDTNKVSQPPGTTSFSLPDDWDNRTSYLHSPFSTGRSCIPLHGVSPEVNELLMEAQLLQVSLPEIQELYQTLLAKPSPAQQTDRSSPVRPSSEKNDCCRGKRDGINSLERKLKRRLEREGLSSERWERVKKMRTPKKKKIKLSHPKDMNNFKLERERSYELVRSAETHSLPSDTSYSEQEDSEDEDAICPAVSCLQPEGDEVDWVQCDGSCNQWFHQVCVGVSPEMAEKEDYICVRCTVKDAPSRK
row,SMILES,outcome
1,CNC(=O)[C@H]1O[C@@H](n2cnc3c(NCc4ccc(N)cc4)ncnc32)[C@H](O)[C@@H]1O,inactive
2,CNc1ncnc2c1ncn2[C@@H]1O[C@H](CO)[C@@H](O)[C@H]1O,inactive
3,O=C(O)CNC(=O)C(CS)Cc1ccccc1 (stereo not drawn),inactive
